Results: PubChem BioAssay
Calls of active or inactive are those of the source. Unless noted, the rule behind the calls is not given here.

Columns and labels:
[1] = HepG2 liver cancer cell viability effects, profiling panel, resazurin fluorescence, 24 h, PK04 Diversity Set (AID 1172); conditions: higher = more signal; note: test concentration not given here
[2] = basal S. cerevisiae growth modulation, no modifier, primary screen, OD600, strain BY4716, 24 h, basal condition (AID 1173); conditions: OD600, 24 h, higher = more signal, called active from +8 up or from −8 down
[3] = MM1S myeloma cell viability, profiling panel, resazurin fluorescence, basal, 24 h, PK04 Diversity Set (AID 1174); conditions: higher = more signal, called active from +8 up or from −8 down;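 note: MM1S multiple myeloma cell line; test concentration not given here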
[4] = biological target: Dihydroorotate dehydrogenase (quinone), mitochondrial (Plasmodium falciparum (isolate 3D7)) (UniProt Q08210); assay: PfDHODH enzyme inhibitors, primary screen, biochemical, C-terminal His tag, absorbance 600 nm (AID 1175); conditions: DCIP absorbance 600 nm, higher = more signal, called active from +8 up or from −8 down;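 note: recombinant parasite enzyme with a five histidine tag at its C terminus; test concentration not given here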
[5] = P. aeruginosa biofilm formation inhibitors, primary screen, strain PAO1, LB-PBS medium, absorbance 600 nm (AID 1176); note: test concentration not given here; conditions: P. aeruginosa PAO1 growth/biofilm, A600, 12 h; higher = more signal
[6] = S. cerevisiae RM11-1a growth modifiers, primary screen, strain RM11-1a, OD600, basal, 24 h (AID 1177); conditions: OD600, 24 h, higher = more signal, called active from +8 up or from −8 down;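 note: cultures grown under basal conditions with no added stressor; test concentration not given here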
[7] = E. coli acrAB mutant growth effects, primary screen, E. coli filamentation inducers, strain DRC39, OD650, 24 h (AID 1178); conditions: higher = more signal, called active from +8 up or from −8 down;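 note: growth measured as culture turbidity by optical density at 650 nm; test concentration not given here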
[8] = E. coli acrAB mutant growth effects, primary screen, E. coli filamentation inducers, strain DRC39, OD650, 48 h (AID 1179);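 note: screen aims at cell division blockers that make cells filament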; conditions: E. coli DRC39 delta-acrAB growth, higher = more signal, called active from +8 up or from −8 down
[9] = RPMI8226 myeloma cell viability, profiling panel, resazurin fluorescence, basal, 24 h, PK04 Diversity Set (AID 1180); conditions: higher = more signal;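 note: RPMI8826 multiple myeloma cell line at 5000 cells per well; test concentration not given here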
[10] = biological target: E3 ubiquitin-protein ligase XIAP (Homo sapiens) (UniProt P98170); assay: XIAP binders, primary screen, biophysical, small-molecule microarray, fluorescence 635 nm (AID 1181); conditions: small-molecule microarray binding, higher = more signal;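 note: score merges 667 nm emission and signal to noise over triplicate slides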
Sequence of E3 ubiquitin-protein ligase XIAP (Homo sapiens) (P98170 whole entry, looked up): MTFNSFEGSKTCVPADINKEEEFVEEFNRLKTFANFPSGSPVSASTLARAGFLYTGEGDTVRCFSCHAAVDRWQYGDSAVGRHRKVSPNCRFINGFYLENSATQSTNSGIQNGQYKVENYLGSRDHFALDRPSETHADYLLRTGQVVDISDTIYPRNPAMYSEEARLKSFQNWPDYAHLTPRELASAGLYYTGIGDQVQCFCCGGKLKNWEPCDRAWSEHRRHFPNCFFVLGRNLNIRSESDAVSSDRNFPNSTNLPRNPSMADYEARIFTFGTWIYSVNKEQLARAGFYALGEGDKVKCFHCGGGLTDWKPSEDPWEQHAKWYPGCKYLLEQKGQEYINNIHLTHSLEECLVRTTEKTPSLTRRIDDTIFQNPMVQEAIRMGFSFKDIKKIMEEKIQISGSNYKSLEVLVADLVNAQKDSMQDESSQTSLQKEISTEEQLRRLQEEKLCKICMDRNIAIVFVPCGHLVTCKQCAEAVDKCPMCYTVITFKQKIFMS

Sequence of Dihydroorotate dehydrogenase (quinone), mitochondrial (Plasmodium falciparum (isolate 3D7)) (Q08210 whole entry, looked up): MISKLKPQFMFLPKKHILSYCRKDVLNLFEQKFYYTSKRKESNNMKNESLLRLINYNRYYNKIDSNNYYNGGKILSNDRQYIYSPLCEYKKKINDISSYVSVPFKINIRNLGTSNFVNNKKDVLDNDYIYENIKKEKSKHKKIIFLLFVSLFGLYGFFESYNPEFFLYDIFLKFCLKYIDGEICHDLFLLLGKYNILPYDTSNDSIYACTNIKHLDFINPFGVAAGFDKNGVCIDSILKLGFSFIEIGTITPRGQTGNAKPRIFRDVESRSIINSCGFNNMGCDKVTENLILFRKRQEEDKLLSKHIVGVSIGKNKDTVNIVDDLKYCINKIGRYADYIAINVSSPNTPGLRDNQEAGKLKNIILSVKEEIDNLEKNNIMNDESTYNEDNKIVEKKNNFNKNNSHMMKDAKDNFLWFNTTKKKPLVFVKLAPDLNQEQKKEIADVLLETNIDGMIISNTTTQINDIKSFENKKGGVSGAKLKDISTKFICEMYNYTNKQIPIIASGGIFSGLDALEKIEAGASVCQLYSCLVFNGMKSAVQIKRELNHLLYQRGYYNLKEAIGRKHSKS

SMILES	z-score [1]	z-score [2]	z-score [3]	composite z-score [4]	z-score [5]	z-score [6]	z-score [7]	z-score [8]	z-score [9]	composite z-score [10]
CCCCC(CC)C(O)C1C=CC2C(=O)N(c3ccccc3)C(=O)C2N1Nc1ccc(C#N)cc1 (stereo not given)	-0.0318	-0.847 (inactive)	-0.67 (inactive)	0.215 (inactive)	1.7 (inactive)	0.913 (inactive)	0.248 (inactive)	0.0706 (inactive)	-0.661	0.212
COc1ccc(C#Cc2ccc3c(c2)[C@]2(C(=O)N3)[C@H](c3ccc(OCCO)cc3)N3[C@H](c4ccccc4)[C@H](c4ccccc4)OC(=O)[C@H]3[C@@H]2C(=O)NC[C@H](O)c2ccccc2)cc1	0.0814	3.07 (inactive)	-0.883 (inactive)	-18.4 (active)	2.34 (inactive)	4.84 (inactive)	0.595 (inactive)	0.863 (inactive)	-1.08	0.18
O=C1C2C=CC(C(O)c3ccco3)N(Nc3ccccc3F)C2C(=O)N1c1ccccc1 (stereo not given)	0.162	-0.258 (inactive)	-0.936 (inactive)	0.334 (inactive)	1.04 (inactive)	0.101 (inactive)	-0.887 (inactive)	-0.921 (inactive)	-0.684	0.318
O=C(NCCN1CCOCC1)[C@@H]1c2ccccc2C(=O)N(Cc2ccccc2Cl)[C@H]1c1ccc(CO)cc1	-0.0211	0.199 (inactive)	-1.21 (inactive)	-0.0473 (inactive)	0.0993 (inactive)	0.593 (inactive)	0.447 (inactive)	0.865 (inactive)	-0.831	0.0178
COC(=O)[C@@H]1N=C(c2ccc(OCCCO)cc2)O[C@@H]1C	0.38	0.0443 (inactive)	-0.341 (inactive)	-0.403 (inactive)	-0.689 (inactive)	0.895 (inactive)	0.52 (inactive)	1.13 (inactive)	0.945	0.105
O=C1O[C@@H](c2ccccc2)[C@@H](c2ccccc2)N2[C@@H](c3ccc(OCCO)cc3)[C@]3(C(=O)Nc4ccc(C#CC5=CCCCC5)cc43)[C@@H](C(=O)NC[C@H](O)c3ccccc3)[C@H]12	-0.661	1.49 (inactive)	-1.94 (inactive)	-0.729 (inactive)	3.14 (inactive)	2.72 (inactive)	-0.107 (inactive)	-0.245 (inactive)	-3.11	-0.118
CCC1=C2CN(Cc3ccccc3)[C@@H](C(=O)Cc3ccccc3)C2C=CCC1 (stereo not given in full)	0.999	-3.13 (inactive)	-0.192 (inactive)	-3.14 (inactive)	-1.61 (inactive)	0.129 (inactive)	0.941 (inactive)	-0.0333 (inactive)	-0.0509	0.0554
CCCCN1CC=CC23O[C@@H]4/C=C\CCC(C)OC(=O)C4[C@H]2C(=O)N(CCCO)[C@@H]3C1=O (stereo not given in full)	0.0917	1.04 (inactive)	0.0853 (inactive)	-0.0558 (inactive)	-0.112 (inactive)	0.487 (inactive)	0.0475 (inactive)	-0.154 (inactive)	0.79	-0.267
NCCCCCNC(=O)[C@@H]1C[C@@H]2C(=O)N[C@@H](CCCCN)C(=O)N2[C@@H]1c1ccc(O)cc1	0.983	1.95 (inactive)	0.116 (inactive)	0.0173 (inactive)	2.49 (inactive)	2.39 (inactive)	-0.0253 (inactive)	-0.14 (inactive)	0.249	0.554
C=C(COC)/C(=C/C[C@H](OC(=O)c1ccncc1)c1ccccc1OCCO)c1cc(C(=O)OC)ccc1OC	-0.418	-0.0515 (inactive)	-2.16 (inactive)	-2.32 (inactive)	0.367 (inactive)	-0.567 (inactive)	-1.31 (inactive)	-1.21 (inactive)	-1.58	-0.157
CCOC(=O)C1=C[C@@H](C(C)C)N(S(=O)(=O)c2ccc(C)cc2)[C@H]1c1ccc(C(F)(F)F)cc1	-0.698	2.42 (inactive)	-0.267 (inactive)	0.919 (inactive)	-0.0322 (inactive)	2.24 (inactive)	-0.227 (inactive)	-0.442 (inactive)	-1.58	0.109
[N-]=[N+]=Nc1ccccc1C[C@]1(C(=O)O)COC(c2ccc(OCCCO)cc2)=N1	-0.365	-0.231 (inactive)	0.037 (inactive)	1.04 (inactive)	0.0254 (inactive)	0.212 (inactive)	0.438 (inactive)	-0.8 (inactive)	0.404	0.245
